Data from PubChem BioAssay.
Values joined by “and” are separate entries in the source; they are usually repeats but may differ in a detail not shown here. Equal entries are not always repeated. Records with an inconclusive call do not appear. The source holds several records for some structures; these can differ, active in one and inactive in another. Active and inactive are the calls of the source.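 Rule for the calls, unless noted: active = compounds whose cell count with miR-34 switched on is under 0.7 times the count with it off; inactive = the rest.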

Tests used:
[1] = SU-DIPG-XXV glioma cell viability, MIPE5.0 library, qHTS (AID 1347068; cut-off not given, nearly all actives have IC50 up to about 30 µM)
[2] = survival rescue of mitochondrial mutant cells in low glucose, primary screen, MELAS cybrids, Rieske KO mouse fibroblasts, CellTiter-Glo (AID 1508586;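 active = mean z-score across replicates of 1.96 or higher in either the MELAS or the Rieske mutant cell line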;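 note: z relative to plate mean and SD of compound and empty wells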)
[3] = sensitizers of A549 cells to miR-34 induction, primary screen, imaging, A549 dox-inducible miR-34, nuclei and caspase counts (AID 1347080); settings: A549 miR-34 inducible, Hoechst nuclei count, 48 h
[4] = phospholipid biosynthesis inhibitors in animal cells, primary screen, cell-based, LOPAC library, screen 4 (AID 1347384; call rule not given here); settings: phospholipid biosynthesis inhibition screen, at 10 µM
[5] = biological target: NAD(+) hydrolase SARM1 (Homo sapiens) (UniProt Q6SZW1); experiment: SARM1 TIR NADase inhibitors, cell lysate, NAD-Glo luminescence (AID 1508614;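 active = compound whose remaining NAD level is above about 45 nM, limit read from the data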;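 note: higher remaining NAD means stronger inhibition of SARM1 NADase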); settings: SAM-TIR HEK293T lysate NADase, at 1 µM, stronger effect = higher value
[6] = biological target: Mitogen-activated protein kinase 7 (Homo sapiens) (UniProt Q13164); experiment: ERK5 transactivation activators in reporter cells, primary screen, cell-based, HTS (AID 1508626;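 active = luciferase signal above three times the same-plate solvent-only control wells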;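 note: luciferase driven by Gal4-ERK5 fusion binding five Gal4 sites before minimal TATA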); settings: HeLa Gal4-ERK5 transactivation, 18 h, at 5 µM, stronger effect = higher value
[7] = viability rescue of complex I mutant cybrids, primary screen, cell-based, galactose medium, ATP luminescence (AID 1645843;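 active = z-score of at least 1.8 in each of two replicates, scored against plate mean and spread of sample wells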;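 note: positive z means more ATP and so rescue of galactose-driven cybrid death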); settings: complex I mutant cybrid cells, 72 h, stronger effect = higher value
[8] = inhibitors of Cryptococcus chitosan production, flow cytometry, Cibacron Brilliant Red staining (AID 1347148; call rule not given here;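 note: compound exposure lasted three days at 37 degrees C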); settings: Cryptococcus neoformans chitosan, stronger effect = lower value; at 10 µM unless noted
[9] = modifiers of HSF1 nuclear foci, imaging, Selleck Cancer Library (AID 1347162; in the data active = plate-normalised HSF1 focus index below about 0.46); settings: human cells, at 10 µM; SSMD: measured here: HSF1 foci SSMD mean; cell count: measured here: cell number; plate-normalised HSF1 focus index: stronger effect = lower value
[10] = JHH-DIPG-1 glioma cell viability, MIPE5.0 library, CellTiter-Glo luminescence, qHTS (AID 1347067; cut-off not given, nearly all actives have AC50 up to about 26 µM;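 note: cells exposed to compound for 48 hours before readout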); settings: JHH-DIPG-1 glioma viability, CellTiter-Glo ATP luminescence
[11] = SU-DIPG-VI glioma cell viability, MIPE4.0 library, CellTiter-Glo luminescence, qHTS (AID 1347066; cut-off not given, nearly all actives have AC50 up to about 30 µM;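 note: cells exposed to compound for 48 hours before readout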); settings: CellTiter-Glo ATP luminescence
[12] = MELAS cybrid survival, CellTiter-Glo 48 h, stronger effect = higher value
[13] = Rieske KO mouse fibroblast survival, CellTiter-Glo 72 h
[14] = stronger effect = lower value, cell number ratio, induced over uninduced
[15] = measured here: relative caspase fold change +Dox/-Dox
[16] = measured here: total cells with miR-34 induction, stronger effect = lower value
[17] = measured here: total cells without miR-34 induction

Mitogen-activated protein kinase 7 (Homo sapiens), sequence (Q13164 whole entry, looked up, the tested form may be a part): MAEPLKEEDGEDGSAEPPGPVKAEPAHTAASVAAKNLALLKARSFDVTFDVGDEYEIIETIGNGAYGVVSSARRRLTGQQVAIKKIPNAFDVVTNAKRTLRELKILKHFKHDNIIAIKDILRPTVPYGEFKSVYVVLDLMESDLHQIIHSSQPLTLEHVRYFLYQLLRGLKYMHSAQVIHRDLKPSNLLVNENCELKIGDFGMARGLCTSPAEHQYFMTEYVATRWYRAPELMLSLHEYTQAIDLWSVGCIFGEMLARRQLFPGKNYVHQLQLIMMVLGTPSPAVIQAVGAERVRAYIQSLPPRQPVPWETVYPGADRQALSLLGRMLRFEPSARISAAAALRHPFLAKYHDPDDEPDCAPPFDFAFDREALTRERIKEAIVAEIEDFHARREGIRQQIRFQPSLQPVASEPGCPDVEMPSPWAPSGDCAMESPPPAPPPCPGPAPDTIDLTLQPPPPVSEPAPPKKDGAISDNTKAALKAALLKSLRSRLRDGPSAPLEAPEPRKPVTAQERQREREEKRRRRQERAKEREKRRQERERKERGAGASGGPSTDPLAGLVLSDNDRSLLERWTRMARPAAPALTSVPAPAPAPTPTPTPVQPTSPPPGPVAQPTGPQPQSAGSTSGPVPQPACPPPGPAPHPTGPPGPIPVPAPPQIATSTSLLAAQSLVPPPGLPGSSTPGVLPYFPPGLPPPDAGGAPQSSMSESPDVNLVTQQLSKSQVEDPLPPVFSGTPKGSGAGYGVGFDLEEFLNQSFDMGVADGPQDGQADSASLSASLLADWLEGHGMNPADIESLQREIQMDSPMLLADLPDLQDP
NAD(+) hydrolase SARM1 (Homo sapiens), sequence (Q6SZW1 whole entry, looked up, the tested form may be a part): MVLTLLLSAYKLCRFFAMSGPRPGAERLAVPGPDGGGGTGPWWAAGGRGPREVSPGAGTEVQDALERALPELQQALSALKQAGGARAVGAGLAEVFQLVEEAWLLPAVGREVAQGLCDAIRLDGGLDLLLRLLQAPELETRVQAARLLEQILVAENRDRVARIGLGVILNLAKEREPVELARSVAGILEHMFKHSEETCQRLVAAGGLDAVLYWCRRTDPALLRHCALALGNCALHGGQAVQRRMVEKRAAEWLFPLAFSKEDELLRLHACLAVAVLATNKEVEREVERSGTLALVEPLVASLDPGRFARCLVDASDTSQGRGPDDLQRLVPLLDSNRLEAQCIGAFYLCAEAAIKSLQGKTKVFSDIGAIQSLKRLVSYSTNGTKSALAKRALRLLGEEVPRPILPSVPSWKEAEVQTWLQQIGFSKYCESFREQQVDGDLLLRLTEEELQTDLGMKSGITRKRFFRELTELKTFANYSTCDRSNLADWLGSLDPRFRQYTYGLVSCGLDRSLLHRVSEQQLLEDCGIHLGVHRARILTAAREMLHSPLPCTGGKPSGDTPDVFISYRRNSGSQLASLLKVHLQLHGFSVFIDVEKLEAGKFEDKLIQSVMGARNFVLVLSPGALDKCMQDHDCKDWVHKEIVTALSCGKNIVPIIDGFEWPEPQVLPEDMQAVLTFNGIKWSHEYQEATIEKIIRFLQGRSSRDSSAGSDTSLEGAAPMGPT

CCOC(=O)O[C@]1(C(=O)OCCl)CC[C@H]2[C@@H]3CCC4=CC(=O)C=C[C@]4(C)[C@H]3[C@@H](O)C[C@@]21C
outcome [1]: inactive | z-score [2, 12]: 0.475 (inactive) | z-score [2, 13]: 0.287

CC(CN(C)C)CN1c2ccccc2CCc2ccccc21 (stereo unspecified)
fold change [3, 14]: 1.11 (inactive) and 0.82 (inactive) and 0.914 (inactive) | fold change [3, 15]: 1.28 and 1.05 and 3.48 | cell count [3, 16]: 8450 and 7420 and 11100 | cell count [3, 17]: 7640 and 9050 and 12100 | outcome [4]: inactive | z-score [2, 12]: -0.24 (inactive) | z-score [2, 13]: -0.99 | remaining NAD [5]: 10 nM (inactive) | luciferase signal [6]: 64 AU (inactive) | z-score [7]: -1.16 (inactive)

CS(=O)(=O)Nc1ccc([N+](=O)[O-])cc1Oc1ccccc1
outcome [1]: inactive | fold fluorescence [8]: 4.45 [at 162.2 µM] (inactive) | outcome [4]: inactive | z-score [2, 12]: -0.305 (inactive) and 0.634 (inactive) and -0.303 (inactive) | z-score [2, 13]: 1.18 and 0.441 and -0.993 | remaining NAD [5]: 10 nM (inactive) | luciferase signal [6]: 60 AU (inactive) | z-score [7]: 1.54 (inactive) and 2.81 (active) and 0.735 (inactive)

CCN(CC)C(C)CN1c2ccccc2Sc2ccccc21 (stereo unspecified)
fold change [3, 14]: 1.11 (inactive) and 0.804 (inactive) and 0.894 (inactive) | fold change [3, 15]: 1.02 and 1.63 and 0.788 | cell count [3, 16]: 9230 and 7320 and 9620 | cell count [3, 17]: 8340 and 9100 and 10800 | outcome [4]: inactive | z-score [2, 12]: -0.553 (inactive) | z-score [2, 13]: -0.605 | remaining NAD [5]: 10 nM (inactive) | luciferase signal [6]: 36 AU (inactive) | z-score [7]: -0.44 (inactive)

C[N+](C)(C)CCCCCC[N+](C)(C)C
fold change [3, 14]: 0.986 (inactive) and 1.01 (inactive) and 0.859 (inactive) | fold change [3, 15]: 0.977 and 0.809 and 0.908 | cell count [3, 16]: 10300 and 10200 and 8850 | cell count [3, 17]: 10500 and 10100 and 10300 | outcome [4]: inactive | z-score [2, 12]: 0.935 (inactive) | z-score [2, 13]: 0.174 | remaining NAD [5]: 10 nM (inactive) | luciferase signal [6]: 52 AU (inactive) | z-score [7]: 0.205 (inactive) and 0.235 (inactive)

C[C@]12CC[C@@H]3c4ccc(O)cc4CC[C@H]3[C@@H]1CCC2=O
fold change [3, 14]: 0.96 (inactive) and 0.932 (inactive) and 0.881 (inactive) | fold change [3, 15]: 1.22 and 1.44 and 1.06 | cell count [3, 16]: 9000 and 8450 and 7620 | cell count [3, 17]: 9370 and 9060 and 8650 | SSMD [9]: 2.44 | cell count [9]: 6870 | plate-normalised HSF1 focus index [9]: 1.13 (inactive) | outcome [4]: inactive | z-score [2, 12]: 0.711 (inactive) and 0.373 (inactive) | z-score [2, 13]: 0.46 and -0.298 | remaining NAD [5]: 10 nM (inactive) | luciferase signal [6]: 28 AU (inactive) | z-score [7]: -0.23 (inactive) and -0.335 (inactive)

CC(=O)OCC1=C(C(=O)O)N2C(=O)[C@@H](NC(=O)Cc3cccs3)[C@H]2SC1
fold change [3, 14]: 1.04 (inactive) and 0.943 (inactive) and 0.907 (inactive) | fold change [3, 15]: 2.01 and 1.12 and 1.53 | cell count [3, 16]: 10600 and 8990 and 11000 | cell count [3, 17]: 10300 and 9530 and 12100 | outcome [4]: inactive | z-score [2, 12]: -0.988 (inactive) | z-score [2, 13]: -1.16 | remaining NAD [5]: 10 nM (inactive) | luciferase signal [6]: 52 AU (inactive) | z-score [7]: 0.015 (inactive)

CC(C)NNC(=O)c1ccncc1
fold change [3, 14]: 1.01 (inactive) and 0.987 (inactive) and 0.902 (inactive) | fold change [3, 15]: 0.707 and 0.895 and 1.13 | cell count [3, 16]: 10400 and 9260 and 10200 | cell count [3, 17]: 10300 and 9380 and 11300 | outcome [4]: inactive | z-score [2, 12]: -0.146 (inactive) and 0.243 (inactive) | z-score [2, 13]: -0.0689 and -0.0455 | remaining NAD [5]: 10 nM (inactive) | luciferase signal [6]: 60 AU (inactive) | z-score [7]: 0.54 (inactive) and 0.67 (inactive)

Cc1ccc(C(=O)Nc2ccc(S(=O)(=O)O)c3cc(S(=O)(=O)O)cc(S(=O)(=O)O)c23)cc1NC(=O)c1cccc(NC(=O)Nc2cccc(C(=O)Nc3cc(C(=O)Nc4ccc(S(=O)(=O)O)c5cc(S(=O)(=O)O)cc(S(=O)(=O)O)c45)ccc3C)c2)c1
outcome [10]: inactive | outcome [1]: inactive | cell count [3, 17]: 10200 and 13600 and 11000 | outcome [4]: inactive | z-score [2, 12]: 0.0857 (inactive) | z-score [2, 13]: -0.401 | remaining NAD [5]: 10 nM (inactive) | luciferase signal [6]: 48 AU (inactive) | z-score [7]: 4.14 (active) and 1.81 (inactive) and 0.955 (inactive)

NCCS
fold change [3, 14]: 1.1 (inactive) and 0.868 (inactive) and 0.893 (inactive) | fold change [3, 15]: 0.51 and 1.42 and 2.94 | cell count [3, 16]: 11000 and 8060 and 11500 | cell count [3, 17]: 9990 and 9290 and 12900 | outcome [4]: inactive | z-score [2, 12]: -0.14 (inactive) | z-score [2, 13]: -0.336 | remaining NAD [5]: 10 nM (inactive) | luciferase signal [6]: 76 AU (inactive) | z-score [7]: 0.24 (inactive)

CC1=C(C(=O)O)N2C(=O)[C@@H](NC(=O)[C@H](N)C3=CCC=CC3)[C@H]2SC1
outcome [11]: inactive | remaining NAD [5]: 10 nM (inactive) | luciferase signal [6]: 48 AU (inactive)

CNS(=O)(=O)Cc1ccc2[nH]cc(CCN(C)C)c2c1
outcome [11]: inactive | z-score [2, 12]: -0.261 (inactive) and 0.654 (inactive) and -0.798 (inactive) | z-score [2, 13]: -0.042 and 0.351 and -0.245 | remaining NAD [5]: 10 nM (inactive) | z-score [7]: 0.385 (inactive) and 0.365 (inactive) and 0.755 (inactive)
